Activity calls are given as the source filed them. Unless noted, no rule for the calls is given here.
What was measured:
[1] = compounds altering circadian rhythm period length – cell-based, LOPAC library, luminescence reporter (AID 2774); details: circadian reporter cells, at 7 µM, actives lie on both sides;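 also: values are relative to mean of DMSO wells on each plate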
[2] = system: Hepatitis C virus NS3 helicase; assay: blockers of NS3h binding to ssDNA – biochemical, fluorescence polarization, LOPAC1280 library, primary screen (AID 687035; in the data active = inhibition above about 37%); details: Purified HCV NS3 helicase, Cy5-dT15 ssDNA binding fluorescence polarization; stronger effect = higher value; concentration not given here
[3] = compounds altering Cy5-DNA-NS3h complex signal – biochemical, LOPAC1280, artefact control for HCV NS3 helicase inhibitor project (AID 687037); details: Cy5-DNA-NS3h complex fluorescence interference counterscreen
[4] = system: Aerobactin synthetase IucA (Klebsiella pneumoniae, hypervirulent); assay: biochemical IucA inhibition screen of LOPAC library by absorbance (AID 1346212); details: IucA enzyme assay, absorbance (OD) readout; stronger effect = lower value;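 tested at 8 µM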;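 also: 100% = no compound wells and 0% = no enzyme wells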
[5] = viability loss with induced miR-34 in A549 – imaging, A549 dox-inducible miR-34, nuclei and caspase counts, primary screen (AID 1347080;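 active = compounds whose cell count with miR-34 switched on is under 0.7 times the count with it off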); details: A549 miR-34 inducible, Hoechst nuclei count, 48 h
[6] = compounds altering viability of human ES cells (AID 493140); details: human embryonic stem cell survival screen; stronger effect = higher value;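 also: cells exposed to compounds for four days before counting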
[7] = galactose survival enhancers in mitochondrial complex I cybrids – cell-based, galactose medium, ATP luminescence, primary screen (AID 1645843;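 active = z-score of at least 1.8 in each of two replicates, scored against plate mean and spread of sample wells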;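 also: positive z means more ATP and so rescue of galactose-driven cybrid death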); details: complex I mutant cybrid cells, 72 h, stronger effect = higher value
[8] = blockers of cellular phospholipid synthesis – cell-based, LOPAC library, screen 4, primary screen (AID 1347384); details: animal cells, phospholipid biosynthesis inhibition screen; at 10 µM
[9] = measured here: relative caspase fold change +Dox/-Dox
[10] = measured here: total cells with miR-34 induction, stronger effect = lower value
[11] = measured here: total cells without miR-34 induction

SMILES: CCCCCCC(C)(C)c1ccc([C@@H]2C[C@H](O)CC[C@H]2CCCO)c(O)c1
- period change [1]: 0.01 h (inactive)
- inhibition [2]: -4% (inactive)
- fluorescence ratio (interference) [3]: 1 (inactive)
- remaining activity [4]: 106% (inactive)
- fold change ([5]; stronger effect = lower value): 0.915 (inactive)
- fold change [5, 9]: 0.979
- cell count [5, 10]: 5170
- cell count [5, 11]: 5640

SMILES: N[C@@H](Cn1ccc(=O)[nH]c1=O)C(=O)O
- period change [1]: 0.095 h (inactive)
- remaining activity [4]: 122% (inactive)

SMILES: O=C(O)C1C2CCC(O2)C1C(=O)O (stereo unspecified)
- period change [1]: 0.03 h (inactive)
- survival [6]: 66 (inactive)
- remaining activity [4]: 81.7% (inactive)

SMILES: CCN(CC)C(=O)N[C@@H]1C[C@@H]2c3cccc4[nH]cc(c34)C[C@H]2N(C)C1
- period change [1]: 0.085 h (inactive)
- remaining activity [4]: 102% (inactive)

SMILES: CCN(CC)c1ncnc2c1ncn2[C@@H]1O[C@H](COP(=O)(O)OP(=O)(O)C(Br)(Br)P(=O)(O)O)[C@@H](O)[C@H]1O
- period change [1]: 0.205 h (inactive)
- inhibition [2]: -1% (inactive)
- fluorescence ratio (interference) [3]: 1 (inactive)
- remaining activity [4]: 110% (inactive)
- fold change ([5]; stronger effect = lower value): 1.01 (inactive)
- fold change [5, 9]: 2.23
- cell count [5, 10]: 10400
- cell count [5, 11]: 10200
- z-score [7]: 0.37 (inactive)

SMILES: CC(=O)OCC1=C(C(=O)[O-])N2C(=O)[C@@H](NC(=O)CCC[C@@H](N)C(=O)[O-])[C@H]2SC1.[Zn+2]
- period change [1]: -0.01 h (inactive)
- inhibition [2]: 0% (inactive)
- fluorescence ratio (interference) [3]: 0.9 (inactive)
- remaining activity [4]: 102% (inactive)
- fold change ([5]; stronger effect = lower value): 1.04 (inactive)
- fold change [5, 9]: 1.44
- cell count [5, 10]: 10400
- cell count [5, 11]: 10000
- z-score [7]: -0.275 (inactive)

SMILES: CCc1c(C(=O)OC)ncc2[nH]c3cc(OC)c(OC)cc3c12
- period change [1]: 0.185 h (inactive)
- remaining activity [4]: 93% (inactive)

SMILES: C=CCN1CC[C@]23c4c5ccc(O)c4O[C@@H]2/C(=N/N=C2\CC[C@@]4(O)C6Cc7ccc(O)c8c7[C@@]4(CCN6CC=C)[C@@H]2O8)CC[C@@]3(O)C1C5
- period change [1]: 0.015 h (inactive)
- remaining activity [4]: 108% (inactive)

SMILES: Nc1ncnc2c1ncn2[C@@H]1O[C@H](COP(=O)(O)CP(=O)(O)OP(=O)(O)O)[C@H](O)C1O (stereo partly specified)
- period change [1]: 0.01 h (inactive)
- inhibition [2]: -1% (inactive)
- fluorescence ratio (interference) [3]: 1 (inactive)
- remaining activity [4]: 111% (inactive)
- fold change ([5]; stronger effect = lower value): 1.06 (inactive)
- fold change [5, 9]: 0.784
- cell count [5, 10]: 11200
- cell count [5, 11]: 10600
- z-score [7]: 2.36 (active)

SMILES: CC(C)[C@H]1CN[C@H](C(=O)O)[C@H]1CC(=O)O
- inhibition [2]: 1% (inactive)
- fluorescence ratio (interference) [3]: 1 (inactive)
- remaining activity [4]: 93.8% (inactive)
- fold change ([5]; stronger effect = lower value): 0.952 (inactive)
- fold change [5, 9]: 0.99
- cell count [5, 10]: 9550
- cell count [5, 11]: 10000
- outcome [8]: inactive
- z-score [7]: 0.11 (inactive)

SMILES: N#CC(C#N)=Cc1cc(O)c(O)c(O)c1
- period change [1]: -0.035 h (inactive)
- survival [6]: 61.5 (inactive)
- remaining activity [4]: 109% (inactive)

SMILES: c1ccc(C2(c3ccccc3)CC2C2=NCCN2)cc1 (stereo unspecified)
- inhibition [2]: -3% (inactive)
- fluorescence ratio (interference) [3]: 0.9 (inactive)
- remaining activity [4]: 115% (inactive)
- fold change ([5]; stronger effect = lower value, cell number ratio, induced over uninduced): 1.07 (inactive)
- fold change [5, 9]: 1.35
- cell count [5, 10]: 11300
- cell count [5, 11]: 10600
- outcome [8]: inactive
- z-score [7]: 0.18 (inactive)

SMILES: C[C@@H]1O[C@H](C[N+](C)(C)C)CS1
- period change [1]: -0.11 h (inactive)
- inhibition [2]: -1% (inactive)
- fluorescence ratio (interference) [3]: 1 (inactive)
- remaining activity [4]: 81.1% (inactive)

Source: PubChem BioAssay
